Assay outcomes deposited in PubChem BioAssay by National Center for Advancing Translational Sciences (NCATS).
LDHA block – LDHA (human) enzyme inhibition; P00338; purified LDHA, NADH/diaphorase-resazurin fluorescence; active compounds read low; activity change, % (values are at about 110 or 230 µM); 480,000 tested, 0.15% active; in the data active = activity change below about -30%; inconclusive = mostly about -25% to -30%;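 note: plate controls were DMSO wells for no effect and wells without enzyme for full effect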
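Human LDH5 at 2 nM final in Tris HCl pH 7.4 with 0.06 mM NADH and 0.2 mM pyruvate, reacted 5 minutes at room temperature. Remaining NADH coupled via diaphorase/resazurin; resorufin fluorescence read at 0 and 20 minutes, normalized to enzyme-free and DMSO wells.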
VP16 counter – counter-screen for ROR gamma inhibitors: Gal4-VP16 reporter; Drosophila S2 Gal4-VP16 UAS-luciferase, luminescence, 20 h; Potency, µM (highest dose often 53.6 µM), for the others: top-dose activity, negative = inhibition, most hits filed as inhibitors; 310,000 tested, 3.5% active;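 note: Gal4-VP16 expression switched on by copper sulfate through the metallothionein promoter; potency is the fitted concentration of half-maximal effect; nearly all actives have a fitted effect of over 50% in size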
RORgamma inh – ROR gamma (mouse) transcription inhibition. P51450. Drosophila S2 Gal4-RORgamma UAS-luciferase reporter, 20 h. Potency, µM (highest dose often 53.6 µM), for inactives: at the highest dose activity change, negative = inhibition, most hits filed as inhibitors. 310,000 tested, 5.4% active. AID 2551; note: potency is the fitted concentration of half-maximal effect; nearly all actives have a fitted effect of over 60% in size
Target sequence (P51450 whole entry, looked up, the tested form may be a part): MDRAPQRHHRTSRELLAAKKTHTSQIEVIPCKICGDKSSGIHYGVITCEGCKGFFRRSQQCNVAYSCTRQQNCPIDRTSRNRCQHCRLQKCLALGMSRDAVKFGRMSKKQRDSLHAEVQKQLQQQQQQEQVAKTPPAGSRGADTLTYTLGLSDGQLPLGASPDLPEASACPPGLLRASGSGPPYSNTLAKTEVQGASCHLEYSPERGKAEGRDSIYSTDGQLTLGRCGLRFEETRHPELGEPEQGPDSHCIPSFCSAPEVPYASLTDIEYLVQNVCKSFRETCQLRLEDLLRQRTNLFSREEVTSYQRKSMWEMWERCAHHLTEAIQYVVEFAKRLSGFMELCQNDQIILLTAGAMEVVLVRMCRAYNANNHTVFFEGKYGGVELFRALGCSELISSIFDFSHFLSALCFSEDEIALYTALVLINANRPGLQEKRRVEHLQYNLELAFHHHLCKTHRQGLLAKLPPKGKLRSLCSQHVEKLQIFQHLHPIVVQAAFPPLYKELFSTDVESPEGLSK
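Read-out: Photinus luciferase luminescence; inhibitors lower reporter signal. Insect Schneider cells with Gal4-ROR gamma fusion under metallothionein promoter, UAS reporter; 700 uM final copper sulfate induction, 20 hr, ambient temperature.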
TDP1 cell noCPT – qHTS for Inhibitors of human tyrosyl-DNA phosphodiesterase 1 (TDP1): qHTS in cells in absence of CPT | Potency, µM (series often up to 46.2 µM), inactives show at the top dose activity change, negative = growth inhibition, most hits filed as inhibitors | 420,000 tested, 15% active | AID 686978, 2013 | DT40 Tdp1-/- hTDP1 cells, no CPT, ATP luminescence, 48 h; note: potency is the fitted concentration of half-maximal effect; nearly all actives have a fitted effect of over 55% in size
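Compound effects on proliferation are scored in DT40 Tdp1-/-;hTDP1 cells in the absence of CPT. ATP levels (CellTiter-Glo luminescence) are recorded after a ≥48 hr, 37 °C incubation.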
TDP1 cell CPT – growth inhibition of DT40 Tdp1-/-;hTDP1 cells with camptothecin (screen for TDP1 inhibitors); 420,000 tested, 12% active; Potency, µM (top dose mostly 46.2 µM), inactives show at the highest dose activity change, negative = growth inhibition, actives largely listed as inhibitors; chicken DT40 Tdp1-/-;hTDP1 cells + 20 nM CPT, ATP luminescence, 48 h; note: potency is the fitted concentration of half-maximal effect; nearly all actives have a fitted effect of over 55% in size
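Cell growth measured by CellTiter-Glo luminescence after a minimum 48 h, 37 C compound exposure with 20 nM CPT in Tdp1-knockout DT40 cells stably expressing hTDP1, seeded 400/well; qHTS titration format.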
IL-1B inflam inh – blocks inflammasome-driven IL-1 beta release. activity change, % at 57.5 µM. THP-1 LPS/ATP IL-1B secretion, AlphaLISA, 16 h; active compounds read low. 360,000 tested, 4.7% active; in the data active = activity change below about -50%; inconclusive = mostly about -30% to -49%
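THP-1 cells pretreated 1 hr with compounds (up to 57.5 uM final), then stimulated with LPS (250 ng/mL final) plus ATP (1.25 mM final); secreted IL-1B measured by AlphaLISA after 16 hr, decreased signal indicating inhibition.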
An asterisk follows results filed as active; ? = inconclusive; . = no result shown. Only some compounds are listed: those with a hit (about 18% of all), similar ones and a draw of the others. Unless noted, calls come from the whole dose curve; as a rule, active = well fitted curve in the direction sought with a large enough effect; inconclusive = small, poorly fitted or top-dose-only effect, or another doubt; inactive = no such curve, though single readings can be large; an effect the other way counts as inactive or inconclusive. Unless noted, % is set by controls: 0 for no effect and ±100 for the full control effect.

SMILES | LDHA block | VP16 counter | RORgamma inh | TDP1 cell noCPT | TDP1 cell CPT | IL-1B inflam inh
COc1ccc(-c2nc3c(c(=O)[nH]c(=O)n3Cc3ccccc3)n2CCO)cc1 | -8 | 7% | 15% | -9% | 2% | 51
CCc1ccc(-c2cn3c(n2)sc2cc(C(=O)NC4CCCCCC4)ccc23)cc1 | -3 | . | . | 10µM* | 12µM* | .
COCc1ccc(C(=O)N2CCCC(N3CCN(c4ccccc4C)CC3)C2)s1 (configuration not stated) | -2 | 16% | 6% | ? | 15µM* | -15
CCc1ccc(S(=O)(=O)/N=C2/C=C(Sc3ncn[nH]3)C(=O)c3ccccc32)cc1 | 39 | 6.3µM* | 13µM* | 0.73µM* | 0.65µM* | -99*
CC(NC(=O)c1ccc(-c2ccccc2)cc1)C1CC2CCC1C2 (configuration not stated) | 5 | . | . | . | . | .
COc1cc(/C=C/C(=O)O)ccc1O | -3 | 4% | 2% | -2% | 10% | -18
COc1ccc(S(=O)(=O)NCCSc2nnnn2-c2ccccc2)cc1OC | -2 | . | . | 23µM* | 16µM* | .
CC(=O)Nc1ccccc1C(=O)N1CC2(C)CC1CC(C)(C)C2 (configuration not stated) | 2 | -11% | -12% | -1% | -5% | 9
O=C(Nc1ccc(F)cc1F)c1nc2ccccc2nc1N1CCCCC1 | 4 | . | . | . | . | .
COc1ccc(-c2nn(C)c(=O)c3ccccc23)cc1NC(=O)c1ccccc1Cl | 6 | . | . | . | . | .
CCOC(=O)C1(CCOc2ccccc2)CCN(Cc2cccs2)CC1 | -3 | 21% | ? | ? | ? | -11
CCN(CC)CC(=O)c1c(N)n(Cc2ccccc2)c(=O)n(C)c1=O | 4 | 4% | 3% | 1% | 6% | -9
CC1CC2OC2CC1COC(=O)C1CC2OC2CC1C (configuration not stated) | -7 | . | . | ? | 16µM* | 17
CC(C)C(=O)Nc1cc(C(F)(F)F)ccc1N1CCOCC1 | -7 | 1% | 37% | -21% | -25% | 10
COCCn1c(C)cc(C(=O)CSc2nc3ccccc3[nH]2)c1C | -20 | . | . | . | . | .
Cc1cccc(-n2nnc3c(sc4nc(C)c(C)cc43)c2=O)c1 | -14 | . | . | . | . | .
Cc1c(C(=O)Nc2ccncc2)oc2ccccc12 | -3 | -3% | 18% | 21µM* | 21µM* | 3
O=C(OC/C=C/c1ccccc1)c1cc2ccccc2[nH]1 | 1 | . | . | . | . | .
CC1(C)CC(N2CCCCC2)=CC(=NCCCN2CCOCC2)C1 | 7 | . | . | . | . | .
CCC(C)C(=O)OCC1(c2ccc(C)cc2OC(=O)C(C)C)CO1 (configuration not stated) | -5 | ? | 0% | -13% | 11% | 10
Cc1ncc(CO)c2c1Oc1nc(-c3ccccc3)nc(SCC(=O)N(C)c3ccccc3)c1C2 | . | ? | 3% | . | . | .
O=C(NCCN1C(=O)S/C(=C\c2ccc(OC(F)F)cc2)C1=O)C1=COCCO1 | 3 | . | . | 7.3µM* | 8.2µM* | -1
COc1cccc(/C=N/Nc2cc(N3CCOCC3)ncn2)c1O | -8 | 11µM* | 11µM* | 6.5µM* | 5.8µM* | -90*
O=C(Cc1ccccc1F)Nc1nc(-c2ccc(F)cc2)cs1 | 0 | 1% | ? | 5.8µM* | 8.2µM* | -94*
CC(C)(C)OC(=O)C[C@H]1C/C=C\C[C@@H](CC(=O)N(CCO)Cc2ccccc2)C(=O)N[C@@H](c2ccccc2)COC1=O | -1 | . | . | ? | ? | -4
SMILES | LDHA block | VP16 counter | RORgamma inh | TDP1 cell noCPT | TDP1 cell CPT | IL-1B inflam inh
CN(C)c1cc[n+](/C(C(=S)Nc2ccc(SC(F)F)cc2)=C(/[O-])c2ccccc2)cc1 | 0 | -17% | ? | 10µM* | 13µM* | -10
CCOC(=O)c1cc2c(N)c(C(=O)c3cc(C#N)c(SC)nc3C)sc2nc1C | -2 | -3% | 21% | 10µM* | 13µM* | 15
CCNC(=O)Cc1ccc(NS(=O)(=O)c2ccc(F)cc2)cc1 | 2 | -1% | 6% | 22% | -12% | -9
Cc1ccc(C(=O)/C=C/c2ccc(-c3ccc(C)c(Cl)c3)o2)cc1 | -22 | . | . | . | . | .
CCOc1ccc(S(=O)(=O)NCc2ccncc2)cc1NC(=O)c1ccccc1F | -3 | -14% | -10% | 1.5µM* | -24% | 55
O=C(NCc1cccnc1)c1nc(-c2ccc(C(F)(F)F)cc2)no1 | -5 | 3.2µM* | ? | 13µM* | 15µM* | 8
C=C1CCN([C@H](C(=O)OCc2cccc(C)c2)C(C)C)S(=O)(=O)c2ccccc21 | 1 | -7% | 37% | 15µM* | ? | 15
Cc1ccnc(Nc2nc(-c3ccc(Cl)cc3)cs2)c1 | -14 | ? | -32% | 21µM* | ? | 5
O=C(CCc1ncc(-c2ccc(F)cc2)o1)N1CCN(c2ccccc2Cl)CC1 | -3 | . | . | . | . | .
O=C(COc1ccccc1C(=O)c1cnn(-c2ccccc2)c1)Nc1ccccc1 | -17 | -20% | ? | 15µM* | ? | 22
CCSC1=N/C(=C\c2cc(C(C)(C)C)c(O)c(C(C)(C)C)c2)C(=O)S1 | 3 | . | . | . | . | .
CCc1nc2c(OCc3ccc(OC)cc3)cccn2c1N(C)C(=O)c1ccncc1 | 6 | . | . | -22% | -5% | 24
COc1ccc(NC(=O)CSc2nc3c(c(=O)n2-c2ccccc2OC)SCC3)cc1 | -6 | -7% | ? | ? | 8% | -1
O=c1[nH]c(C2CCN(S(=O)(=O)c3ccccc3)CC2)nc2c1nnn2Cc1ccccc1 | -1 | -10% | 24% | ? | 21µM* | -7
CC(C)c1nc2scc(-c3ccc(Cl)cc3)c2c(=O)n1N | -2 | -3% | ? | ? | 26µM* | -19
OCCCn1c(C2CCCN2c2nc(-c3ccc(Cl)cc3)cs2)nc2cc(Cl)c(Cl)cc21 (configuration not stated) | -1 | . | . | ? | ? | -8
CC1(C(=O)Nc2ccc3c(c2)OCO3)CCN1C(=O)Cc1cccc2ccccc12 (configuration not stated) | 1 | . | . | 16µM* | 21µM* | 6
CCOc1ccc2nc(SCC(=O)N3CCN(S(=O)(=O)c4ccccc4)C3C(C)C)[nH]c2c1 (configuration not stated) | -4 | . | . | . | . | .
Cc1ccc(C)c(NC(NC(=O)c2cccnc2)C(Cl)(Cl)Cl)c1 (configuration not stated) | 4 | -10% | -4% | 26µM* | 23µM* | 12
O=C(CNC(=O)c1cccc(F)c1)N/N=C/c1cc(Br)ccc1OC(=O)/C=C/c1ccco1 | -1 | 7.9µM* | 3.5µM* | 3.7µM* | 7.3µM* | 191
